Compound activity as filed in PubChem.
Only some compounds are listed: those with a hit (about 3% of all), similar ones and a draw of the others.
GDH-TPI counter = counter-screen for M. tuberculosis FBA inhibitors: GDH-TPI coupled enzymes; GDH-TPI coupled enzyme counterscreen, NADH absorbance; inhibition, % at 4.8 µM; 360,000 compounds, 1.2% hits; AID 588335; in the data active means inhibition above about 30%;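 further: 0% = DMSO wells and 100% = wells lacking the enzyme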
BioA inh = inhibitors of Mycobacterium tuberculosis BioA enzyme. purified M. tuberculosis BioA enzyme, plate reader. inhibition, % at 9.99 µM. 360,000 compounds, 0.096% hits. AID 602481; in the data active means inhibition above about 40%
Vc quorum ag = quorum light induction in luxS cqsA deficient V. cholerae; V. cholerae BH1578 lux reporter, luminescence, 6 h; activation, % at 18.7 µM; 350,000 compounds, 0.16% hits; in the data active means activation mostly above about 9.7%, no sharp cut-off
Mtb FBA inh = Mtb fructose-bisphosphate aldolase inhibition | P9WQA3 | purified M. tuberculosis FBA, fluorescence read-out | inhibition, % at 1 µM | 360,000 compounds, 2.3% hits; in the data active means inhibition above about 27%;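 further: 0% = vehicle and 100% = reference inhibitor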
Target sequence (P9WQA3 whole entry, looked up): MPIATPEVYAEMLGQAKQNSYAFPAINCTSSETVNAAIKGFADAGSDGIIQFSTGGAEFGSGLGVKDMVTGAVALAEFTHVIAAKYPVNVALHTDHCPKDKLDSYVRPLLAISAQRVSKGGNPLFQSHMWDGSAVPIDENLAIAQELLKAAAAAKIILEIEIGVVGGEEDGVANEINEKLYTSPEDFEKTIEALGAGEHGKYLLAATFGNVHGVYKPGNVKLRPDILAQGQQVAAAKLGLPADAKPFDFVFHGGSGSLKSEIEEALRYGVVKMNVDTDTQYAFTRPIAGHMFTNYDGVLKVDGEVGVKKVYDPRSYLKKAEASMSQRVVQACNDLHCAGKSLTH
The depositor's hits bear a star; i = inactive; x = not tested or not shown; + = active, no number.

SMILES	GDH-TPI counter	BioA inh	Vc quorum ag	Mtb FBA inh
COc1ccc2sc(-c3ccc(SC)cc3)c(C#CCO)c2c1	16	-1	0	27
CCc1nc(N2CCCC2)c(C#N)c2c1CCCC2	13	-2	i	10
CC(/C=N/Nc1nnc(C)c(=O)[nH]1)=C\c1ccccc1	32*	0	0	-3
O=C(O)C1CCCC[C@H]1C(=O)Nc1ncc([N+](=O)[O-])s1 (some centres not stated)	31*	-1	i	-1
C[C@@H]1CN([C@@H](C)CO)C(=O)c2cc(NC(=O)Cn3cnnn3)ccc2O[C@@H]1CN(C)S(C)(=O)=O	x	5	x	x
O=C(COC(=O)CCN1C(=O)c2cccc([N+](=O)[O-])c2C1=O)NC1CCS(=O)(=O)C1 (configuration not stated)	-4	x	0	2
Cc1ccc2nc(-c3ccc(NC(=O)COC(=O)c4ccc([N+](=O)[O-])o4)cc3)sc2c1	9	x	0	20
O=C(Nc1ccc2nc(-c3cccs3)[nH]c2c1)c1cccs1	54*	21	-1	9
CC1=NCCc2c1[nH]c1ccccc21	12	0	0	20
COc1cccc(-c2nc(-c3ccc4c(c3)NC(=O)CO4)cs2)c1	-5	x	-2	0
COC(=O)Cn1c(O)c(N=NC(=O)CNC(=O)c2ccncc2)c2ccccc21	38*	7	0	1
COc1ccc(CN(C)C[C@@H]2Oc3ccc(NS(=O)(=O)c4ccc(C)cc4)cc3C(=O)N([C@@H](C)CO)C[C@H]2C)cc1	x	0	x	x
Cc1ccc(-c2cnc3c(c2)C(=O)N([C@@H](C)CO)C[C@H](C)[C@H](CN(C)CC2CCOCC2)O3)cc1	x	-1	x	x
COc1cc(OC)c(NC(=O)c2ccco2)cc1Cl	14	-1	-1	1
CCOc1cc(/C=N/Nc2ccc(C(=O)O)cc2)ccc1OC(=O)c1ccccc1C	51*	x	-1	-2
CCOC(=O)c1cc2c(nc1N)CC(C)(C)OC2	20	-2	0	164*
C[C@@H]1CN([C@H](C)CO)C(=O)c2cccc(NS(=O)(=O)c3ccc(Cl)cc3)c2O[C@@H]1CN(C)Cc1ccc(C(=O)Nc2ccccc2N)cc1	x	0	x	x
C=CCN1C(=O)C(CC(=O)O)SC1=Nc1ccc(N=Nc2ccccc2)cc1 (configuration not stated)	63*	0	0	-1
CCN(CC)c1ccc(/C=N/NC(=O)Cc2ccc(OC)c(OC)c2)cc1	46*	x	0	26
Nc1ccc(-c2cnc(-c3ccc(N)cc3)nc2)cc1	67*	-1	i	-6
Cc1cc(C)cc(N2CN=c3s/c(=C\c4ccco4)c(=O)n3C2)c1	28	-2	-1	0
COc1cccc(C(=O)Nc2ccc3c(c2)C(=O)N(C)[C@@H]2CC[C@@H](CC(=O)NCc4ccccc4F)O[C@@H]2CO3)c1	x	0	x	x
COc1ccc2c(C)c(C(=O)NCC(C)O)oc2c1OC (configuration not stated)	3	-1	0	138*
OCCN=Cc1c(O)[nH]c2ccccc12	24	-1	x	-3
Cn1cc(/C=C(\NC(=O)c2ccccc2Cl)C(=O)NCCCN2CCOCC2)c2ccccc21	34*	-2	0	0
SMILES	GDH-TPI counter	BioA inh	Vc quorum ag	Mtb FBA inh
CCc1nc(Nc2ccc3c(c2)OCO3)c2oc3ccccc3c2n1	17	-1	0	6
CCOc1ccccc1N=c1oc2cc(O)ccc2cc1C(=O)NCC1CCCO1 (configuration not stated)	10	-1	-2	166*
Cc1ccc(N2CCN(S(=O)(=O)c3c(C)nc4scc(C)n4c3=O)CC2)c(C)c1	31*	0	1	-5
COc1ccc(S(=O)(=O)Nc2ccc3c(c2)C(=O)N([C@H](C)CO)C[C@H](C)[C@@H](CN(C)C(=O)NC2CCCCC2)OCCCC[C@@H](C)O3)cc1	x	0	x	x
Cc1cc(=O)oc2c3c(cc(OCC(=O)NCc4ccco4)c12)OC(C)(C)CC3	13	7	0	+
COc1ccc(/C=C(\C#N)C(=O)N2CCOCC2)cc1Br	37*	1	-1	2
Cc1c(OC(C)C(=O)NCCCN2CCCC2=O)ccc2c3c(c(=O)oc12)CCCC3 (configuration not stated)	3	x	-4	43*
O=C(CC1OC(=O)c2ccccc21)c1ccco1 (configuration not stated)	41*	1	i	-2
COc1ccc(CCn2c(=N)c(C(=O)NCC3CCCO3)cc3c(=O)n4cccc(C)c4nc32)cc1 (configuration not stated)	13	2	-3	14
CCC(=O)NC(c1cccs1)c1cc([N+](=O)[O-])c2cccnc2c1O (configuration not stated)	2	-1	96*	-23
COc1cc(/C=N/NC(=O)C(=O)NCc2ccco2)cc(Cl)c1O	36*	-1	-4	-2
Cc1ccc(/C=c2\sc3n(c2=O)CN(c2cccc(Br)c2)CN=3)o1	19	-2	0	-1
Cc1nc(NC(=O)/C=C/c2ccco2)sc1C	32*	x	0	0
Cc1cc(OCc2ccc([N+](=O)[O-])cc2)c2c3c(c(=O)oc2c1)CCCC3	2	-1	3	6
CCc1nnc(NC(=O)/C=C/c2ccco2)s1	47*	x	i	-2
Cc1nc(N/N=C/c2cccnc2)cc(N2CCOCC2)n1	31*	3	i	-2
CCn1c(SCC(=O)NCCc2ccccc2)nc2sc3c(c2c1=O)CCN(C)C3	35*	0	0	17
Cc1ccc(S(=O)(=O)N[C@H]2CC[C@H](CC(=O)N3CCC(Cc4ccccc4)CC3)O[C@@H]2CO)cc1	x	3	x	x
CO[C@@H]1CN(C)C(=O)c2ccc(NS(=O)(=O)c3ccccc3F)cc2OC[C@@H](C)N(S(C)(=O)=O)C[C@H]1C	x	-1	x	x
Cc1ccc(-c2ccc3c(c2)O[C@@H](CN(C)C(=O)C2CC2)[C@H](C)CN([C@H](C)CO)S3(=O)=O)cc1	x	4	x	x
O=C(C[C@@H]1CC[C@@H](NC(=O)c2cccnc2)[C@@H](CO)O1)NCc1ccncn1	x	1	x	x
Cc1ccc(OCC(=O)Nc2ccc(CN3CCOCC3)cc2)cc1C	2	0	0	-2
Cc1ccc(C(=O)N/N=C/C=C/c2ccccc2)o1	52*	x	0	6
O=C(N/N=C/c1ccccn1)c1sc2ccccc2c1Cl	35*	-3	1	-7
C[C@H]1CN([C@@H](C)CO)S(=O)(=O)c2ccc(C#Cc3ccccc3)cc2O[C@H]1CN(C)C(=O)Cc1ccccn1	x	-1	x	x
SMILES	GDH-TPI counter	BioA inh	Vc quorum ag	Mtb FBA inh
CCCCC(=O)Nc1nc(-c2ccc(S(=O)(=O)N3CCOCC3)cc2)cs1	-1	0	0	36*
CO[C@@H]1CC[C@@H]2CCOc3c(C#N)cccc3C(=O)N(C)[C@@H](C)C(=O)N(C)C[C@@H]1O2	x	-1	x	x
CN(Cc1ccccc1NCC(=O)Nc1ccccc1C#N)C1CCCCC1	7	0	0	-2
CCOC(=O)c1sc2nc(N3CCOCC3)c3c(c2c1N)CCC3	30	8	0	125*
COc1ccc(C2CC(=O)C3=C(C2)Nc2ccccc2N(C(C)=O)C3c2ccco2)cc1 (configuration not stated)	47*	1	-1	3
COc1ccc(-c2nc(-c3ccc4c(c3)OCO4)[nH]c2-c2ccc(OC)cc2)cc1	16	1	i	136*
Cn1cc(C(=O)N/N=C/C(Br)=C\c2ccccc2)ccc1=O	32*	-1	x	-3
Cc1ccc(NC(=S)Nc2ccc3nc(-c4ccccn4)c(-c4ccccn4)nc3c2)cc1C	32*	x	0	-4
